Measured values as given in PMC7862700, “An all-to-all approach to the identification of sequence-specific readers for epigenetic DNA modifications on cytosine”.

Legend:
Assay in all cases: DAPPL (digital affinity profiling via proximity ligation, sequencing); 10 mM Tris-HCl pH 7.5, 50 mM NaCl, 1 mM DTT, 4% glycerol, room temperature, 30 min; GST-TFs on glutathione beads, 16-mer random dsDNA library, 0.1% formaldehyde crosslink after washing; high values mean tight binding
Details in all cases: protein: recombinant; tags: N-terminal GST; dsDNA, one strand shown
FLI1 = biological target: T1, FLI1 (Homo sapiens, UniProt Q01543 1-452)
T1 sequence: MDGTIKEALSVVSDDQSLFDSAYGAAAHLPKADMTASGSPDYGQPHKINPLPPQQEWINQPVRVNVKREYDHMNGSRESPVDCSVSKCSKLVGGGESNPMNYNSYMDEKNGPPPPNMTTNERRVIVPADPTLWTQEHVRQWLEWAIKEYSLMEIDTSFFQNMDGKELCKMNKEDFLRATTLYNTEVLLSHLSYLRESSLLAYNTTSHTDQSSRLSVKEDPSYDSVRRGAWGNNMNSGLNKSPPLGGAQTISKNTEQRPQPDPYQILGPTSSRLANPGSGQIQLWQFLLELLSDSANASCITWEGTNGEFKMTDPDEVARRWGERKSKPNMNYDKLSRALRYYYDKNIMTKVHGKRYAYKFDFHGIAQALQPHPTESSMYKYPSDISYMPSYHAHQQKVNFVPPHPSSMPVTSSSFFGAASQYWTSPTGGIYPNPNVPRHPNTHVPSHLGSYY
Procedure, shortened: (§1)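 A tag-only sample was pooled with DNA-barcoded human transcription factors that had been expressed in yeast as GST fusions and captured on glutathione beads. The pools were incubated for 30 min at room temperature with 200 nmole of a random double-stranded 16-mer DNA library in Tris/NaCl/DTT/glycerol buffer, then washed, crosslinked with 0.1% formaldehyde, proximity-ligated (BsaI/T4 ligase, 1 h, 37 °C), PCR-amplified and sequenced on an Illumina NextSeq500. Binding signal is each hexamer's read frequency for a factor divided by its frequency for the tag-only sample.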

ELK1 = biological target: T2, ELK1 (Homo sapiens, UniProt P19419 1-428)
T2 sequence: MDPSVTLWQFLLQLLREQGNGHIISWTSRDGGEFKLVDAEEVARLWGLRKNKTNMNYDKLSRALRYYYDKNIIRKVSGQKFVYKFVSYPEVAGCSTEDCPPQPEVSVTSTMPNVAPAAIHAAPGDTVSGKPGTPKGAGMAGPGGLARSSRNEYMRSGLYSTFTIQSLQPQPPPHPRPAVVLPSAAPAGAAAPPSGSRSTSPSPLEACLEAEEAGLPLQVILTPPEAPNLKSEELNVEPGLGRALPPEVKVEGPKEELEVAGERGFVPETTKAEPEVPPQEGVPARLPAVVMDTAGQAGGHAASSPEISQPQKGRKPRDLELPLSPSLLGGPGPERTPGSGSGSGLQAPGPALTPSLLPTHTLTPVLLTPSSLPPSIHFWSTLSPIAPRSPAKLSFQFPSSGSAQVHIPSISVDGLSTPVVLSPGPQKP
Procedure, shortened: as §1

GABPA = biological target: T3, GABPA (Homo sapiens, UniProt Q06546 1-454)
T3 sequence: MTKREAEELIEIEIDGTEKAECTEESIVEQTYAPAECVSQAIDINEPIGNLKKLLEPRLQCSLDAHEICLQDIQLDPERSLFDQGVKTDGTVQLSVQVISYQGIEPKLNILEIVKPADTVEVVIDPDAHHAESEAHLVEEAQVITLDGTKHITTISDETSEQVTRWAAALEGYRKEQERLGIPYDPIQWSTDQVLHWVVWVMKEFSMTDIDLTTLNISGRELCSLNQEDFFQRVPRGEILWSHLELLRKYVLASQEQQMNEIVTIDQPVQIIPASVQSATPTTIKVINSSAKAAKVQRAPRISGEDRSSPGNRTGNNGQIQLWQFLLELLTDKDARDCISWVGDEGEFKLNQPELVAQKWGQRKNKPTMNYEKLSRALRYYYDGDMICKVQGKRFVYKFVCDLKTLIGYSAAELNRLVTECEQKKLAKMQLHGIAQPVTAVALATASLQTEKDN
Procedure, shortened: as §1

ERG = biological target: T4, ERG (Homo sapiens, UniProt P11308 1-479)
T4 sequence: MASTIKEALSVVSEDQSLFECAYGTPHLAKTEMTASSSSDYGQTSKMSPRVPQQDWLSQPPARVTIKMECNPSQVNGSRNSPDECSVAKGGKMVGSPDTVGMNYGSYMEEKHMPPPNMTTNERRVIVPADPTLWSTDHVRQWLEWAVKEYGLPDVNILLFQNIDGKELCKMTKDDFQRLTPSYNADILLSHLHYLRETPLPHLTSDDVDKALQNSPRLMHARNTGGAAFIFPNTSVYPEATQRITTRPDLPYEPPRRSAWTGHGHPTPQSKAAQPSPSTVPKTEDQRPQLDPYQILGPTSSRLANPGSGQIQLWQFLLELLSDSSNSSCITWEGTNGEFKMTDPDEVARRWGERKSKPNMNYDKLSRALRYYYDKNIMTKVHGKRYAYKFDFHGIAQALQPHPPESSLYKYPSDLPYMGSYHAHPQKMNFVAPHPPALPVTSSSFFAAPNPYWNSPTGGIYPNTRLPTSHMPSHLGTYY
Procedure, shortened: as §1

ELF1 = ELF1 (Homo sapiens, UniProt P32519 1-619)
Procedure, shortened: as §1

EHF = biological target: T5, EHF (Homo sapiens, UniProt Q9NZC4 1-300)
T5 sequence: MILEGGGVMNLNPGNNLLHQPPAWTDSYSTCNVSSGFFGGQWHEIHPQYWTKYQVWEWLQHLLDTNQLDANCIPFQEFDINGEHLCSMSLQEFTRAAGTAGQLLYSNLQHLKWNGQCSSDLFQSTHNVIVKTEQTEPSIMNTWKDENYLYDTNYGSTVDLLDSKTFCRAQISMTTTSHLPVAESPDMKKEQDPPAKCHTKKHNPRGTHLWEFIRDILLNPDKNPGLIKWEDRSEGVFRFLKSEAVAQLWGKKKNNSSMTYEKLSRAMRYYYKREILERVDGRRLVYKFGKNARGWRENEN
Procedure, shortened: as §1

SPI1 = SPI1 (Homo sapiens, UniProt P17947 1-270)
Procedure, shortened: as §1

SPIB = SPIB (Homo sapiens, UniProt Q01892 1-262)
Procedure, shortened: as §1

ELK3 = biological target: T6, ELK3 (Homo sapiens, UniProt P41970 1-407)
T6 sequence: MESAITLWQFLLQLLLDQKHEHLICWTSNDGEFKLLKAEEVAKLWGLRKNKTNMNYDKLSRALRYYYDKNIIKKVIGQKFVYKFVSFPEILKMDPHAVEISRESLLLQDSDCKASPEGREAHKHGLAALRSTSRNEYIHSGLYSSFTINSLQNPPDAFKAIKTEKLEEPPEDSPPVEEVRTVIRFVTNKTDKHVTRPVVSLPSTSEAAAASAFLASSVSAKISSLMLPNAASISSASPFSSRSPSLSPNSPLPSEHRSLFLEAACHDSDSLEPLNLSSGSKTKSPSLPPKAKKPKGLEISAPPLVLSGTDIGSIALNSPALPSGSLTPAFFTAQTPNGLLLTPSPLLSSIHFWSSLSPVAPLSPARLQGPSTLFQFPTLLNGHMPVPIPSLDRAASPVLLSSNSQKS
Procedure, shortened: as §1

Sequence of SPIB (Q01892 whole entry): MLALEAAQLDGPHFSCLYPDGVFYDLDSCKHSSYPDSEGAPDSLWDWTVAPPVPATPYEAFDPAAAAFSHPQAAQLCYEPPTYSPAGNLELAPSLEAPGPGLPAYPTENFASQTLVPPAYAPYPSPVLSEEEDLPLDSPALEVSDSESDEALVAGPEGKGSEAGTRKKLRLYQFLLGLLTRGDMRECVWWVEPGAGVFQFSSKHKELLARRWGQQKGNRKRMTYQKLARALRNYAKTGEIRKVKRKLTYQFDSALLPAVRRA
Sequence of ELF1 (P32519 whole entry): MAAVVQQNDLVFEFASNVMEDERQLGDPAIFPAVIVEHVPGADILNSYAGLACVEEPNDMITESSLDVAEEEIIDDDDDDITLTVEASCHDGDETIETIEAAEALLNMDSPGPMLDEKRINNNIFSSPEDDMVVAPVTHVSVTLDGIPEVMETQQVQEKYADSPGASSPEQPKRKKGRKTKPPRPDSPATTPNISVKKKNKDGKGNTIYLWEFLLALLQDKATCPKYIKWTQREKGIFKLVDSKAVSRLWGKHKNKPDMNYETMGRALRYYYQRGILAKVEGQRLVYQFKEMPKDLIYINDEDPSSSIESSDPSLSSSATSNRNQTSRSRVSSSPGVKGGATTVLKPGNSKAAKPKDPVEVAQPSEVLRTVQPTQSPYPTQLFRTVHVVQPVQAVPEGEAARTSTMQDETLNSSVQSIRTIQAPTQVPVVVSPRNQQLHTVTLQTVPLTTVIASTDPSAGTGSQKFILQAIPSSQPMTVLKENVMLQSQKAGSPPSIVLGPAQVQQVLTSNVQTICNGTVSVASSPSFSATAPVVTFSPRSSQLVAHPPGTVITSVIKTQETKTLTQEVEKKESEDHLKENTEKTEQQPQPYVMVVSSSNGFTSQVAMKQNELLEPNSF

How did the binding signal (FLI1) turn out when GTTACT was run?
The binding signal was 1.25 fold enrichment (6-mer frequency, TF over GST control).

And the binding signal (ELK1)?
Its binding signal is 1.28 fold enrichment (6-mer frequency, TF over GST control).

What about the binding signal (GABPA) of the same sequence?
Its binding signal is 1.13 fold enrichment (6-mer frequency, TF over GST control).

And the binding signal (ERG)?
The binding signal was 1.33 fold enrichment (6-mer frequency, TF over GST control).

What about the binding signal (ELF1) of the same sequence?
The binding signal was 1.22 fold enrichment (6-mer frequency, TF over GST control).

And the binding signal (EHF)?
The binding signal was 1.37 fold enrichment (6-mer frequency, TF over GST control).

And the binding signal (SPI1)?
Its binding signal is 1.3 fold enrichment (6-mer frequency, TF over GST control).

And the binding signal (SPIB)?
The binding signal was 1.23 fold enrichment (6-mer frequency, TF over GST control).

And the binding signal (ELK3)?
Its binding signal is 1.31 fold enrichment (6-mer frequency, TF over GST control).

Which results are given for TCGCAC?
binding signal (FLI1): 1.11 fold enrichment (6-mer frequency, TF over GST control); binding signal (ELK1): 1.1 fold enrichment (6-mer frequency, TF over GST control); binding signal (GABPA): 1.09 fold enrichment (6-mer frequency, TF over GST control); binding signal (ERG): 1.07 fold enrichment (6-mer frequency, TF over GST control); binding signal (ELF1): 1.13 fold enrichment (6-mer frequency, TF over GST control); binding signal (EHF): 1.06 fold enrichment (6-mer frequency, TF over GST control); binding signal (SPI1): 1.13 fold enrichment (6-mer frequency, TF over GST control); binding signal (SPIB): 1.02 fold enrichment (6-mer frequency, TF over GST control); binding signal (ELK3): 1.02 fold enrichment (6-mer frequency, TF over GST control)

With CGGATG as the sequence, how does the binding signal (FLI1) read?
The binding signal was 1.53 fold enrichment (6-mer frequency, TF over GST control).

What about the binding signal (ELK1) of the same sequence?
Its binding signal is 1.66 fold enrichment (6-mer frequency, TF over GST control).

What about the binding signal (GABPA) of the same sequence?
Its binding signal is 1.49 fold enrichment (6-mer frequency, TF over GST control).

What about the binding signal (ERG) of the same sequence?
The binding signal was 1.92 fold enrichment (6-mer frequency, TF over GST control).

What about the binding signal (ELF1) of the same sequence?
Its binding signal is 1.45 fold enrichment (6-mer frequency, TF over GST control).

And the binding signal (EHF)?
The binding signal was 1.67 fold enrichment (6-mer frequency, TF over GST control).

What about the binding signal (SPI1) of the same sequence?
The binding signal was 1.52 fold enrichment (6-mer frequency, TF over GST control).

What about the binding signal (SPIB) of the same sequence?
Its binding signal is 1.6 fold enrichment (6-mer frequency, TF over GST control).

And the binding signal (ELK3)?
Its binding signal is 1.6 fold enrichment (6-mer frequency, TF over GST control).

With ACTCGA as the sequence, how does the binding signal (FLI1) read?
Its binding signal is 1.35 fold enrichment (6-mer frequency, TF over GST control).

What about the binding signal (ELK1) of the same sequence?
Its binding signal is 1.48 fold enrichment (6-mer frequency, TF over GST control).

And the binding signal (GABPA)?
Its binding signal is 1.44 fold enrichment (6-mer frequency, TF over GST control).

What about the binding signal (ERG) of the same sequence?
Its binding signal is 1.22 fold enrichment (6-mer frequency, TF over GST control).

And the binding signal (ELF1)?
The binding signal was 1.49 fold enrichment (6-mer frequency, TF over GST control).

What about the binding signal (EHF) of the same sequence?
Its binding signal is 1.14 fold enrichment (6-mer frequency, TF over GST control).

What about the binding signal (SPI1) of the same sequence?
The binding signal was 1.26 fold enrichment (6-mer frequency, TF over GST control).

And the binding signal (SPIB)?
The binding signal was 1.24 fold enrichment (6-mer frequency, TF over GST control).

And the binding signal (ELK3)?
Its binding signal is 1.27 fold enrichment (6-mer frequency, TF over GST control).

With CTTGTG as the sequence, how does the binding signal (FLI1) read?
The binding signal was 1.57 fold enrichment (6-mer frequency, TF over GST control).

What about the binding signal (ELK1) of the same sequence?
The binding signal was 1.58 fold enrichment (6-mer frequency, TF over GST control).

What about the binding signal (GABPA) of the same sequence?
The binding signal was 1.45 fold enrichment (6-mer frequency, TF over GST control).

And the binding signal (ERG)?
The binding signal was 1.45 fold enrichment (6-mer frequency, TF over GST control).

What about the binding signal (ELF1) of the same sequence?
Its binding signal is 1.46 fold enrichment (6-mer frequency, TF over GST control).

And the binding signal (EHF)?
The binding signal was 1.44 fold enrichment (6-mer frequency, TF over GST control).

What about the binding signal (SPI1) of the same sequence?
The binding signal was 1.46 fold enrichment (6-mer frequency, TF over GST control).

What about the binding signal (SPIB) of the same sequence?
The binding signal was 1.68 fold enrichment (6-mer frequency, TF over GST control).

What about the binding signal (ELK3) of the same sequence?
The binding signal was 1.6 fold enrichment (6-mer frequency, TF over GST control).

What does the source list for CCAATG?
binding signal (FLI1): 1.14 fold enrichment (6-mer frequency, TF over GST control); binding signal (ELK1): 1.11 fold enrichment (6-mer frequency, TF over GST control); binding signal (GABPA): 1.14 fold enrichment (6-mer frequency, TF over GST control); binding signal (ERG): 1 fold enrichment (6-mer frequency, TF over GST control); binding signal (ELF1): 1.15 fold enrichment (6-mer frequency, TF over GST control); binding signal (EHF): 1.03 fold enrichment (6-mer frequency, TF over GST control); binding signal (SPI1): 1.08 fold enrichment (6-mer frequency, TF over GST control); binding signal (SPIB): 1.15 fold enrichment (6-mer frequency, TF over GST control); binding signal (ELK3): 1.08 fold enrichment (6-mer frequency, TF over GST control)

Which results are given for CCACTG?
binding signal (FLI1): 1.16 fold enrichment (6-mer frequency, TF over GST control); binding signal (ELK1): 1.11 fold enrichment (6-mer frequency, TF over GST control); binding signal (GABPA): 1.25 fold enrichment (6-mer frequency, TF over GST control); binding signal (ERG): 1.23 fold enrichment (6-mer frequency, TF over GST control); binding signal (ELF1): 1.28 fold enrichment (6-mer frequency, TF over GST control); binding signal (EHF): 1.19 fold enrichment (6-mer frequency, TF over GST control); binding signal (SPI1): 1.16 fold enrichment (6-mer frequency, TF over GST control); binding signal (SPIB): 1.15 fold enrichment (6-mer frequency, TF over GST control); binding signal (ELK3): 1.2 fold enrichment (6-mer frequency, TF over GST control)
